Compounds with a hit are over-represented: about 32% of the library has one in this group of screens.
CYP2C9 act = human CYP2C9 activators, primary screen, biochemical, luminescence; Cytochrome P450 2C9 (Homo sapiens), P11712; recombinant CYP2C9, luciferin-H conversion; hits give high values; factor 1 = untreated enzyme, 0 = blocked; activation factor at 5 µM; actives 1.4% (n = 96,000);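 active means activation factor of 2 or more for CYP2C9 at a 5 µM dose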;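 further: 0 = sulfaphenazole-blocked wells and 1 = vehicle-only wells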
CYP2C9 inhib = blockers of cytochrome P450 2C9 activity – biochemical, luminescence, ADME assay, primary screen. P11712. CYP2C9 Supersomes, luciferin-H conversion. inhibition, % at 5 µM. actives 20% (n = 96,000). AID 777, 2007;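 active means blocking of liver enzyme CYP2C9 beyond about 50% at 5 µM, limit read from the data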
PostGolgi ctrl = growth inhibition of yeast control strain, primary screen, counter-screen for post-Golgi transport modulator project. efflux-deficient yeast background strain, growth absorbance A615, 16 h. inhibition, % at 10 µM. actives 5% (n = 98,000)
PostGolgi yeast = phenotypic screen on post-Golgi transport, primary screen; post-Golgi transport phenotypic cell assay; inhibition, % at 10 µM; actives 0.9% (n = 98,000); AID 739, 2007;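 further: yeast cells grown in 1536-well plates; yeast grown about 18 h at 30C before absorbance read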
CYP2C19 act = human CYP2C19 activators, primary screen, biochemical, luminescence | recombinant CYP2C19, luciferin-H EGE luminescence; hits give high values; 0 = fully inhibited enzyme, 1 = untreated enzyme | AID 1025, 2008 | activation factor at 5 µM | Cytochrome P450 2C19 (Homo sapiens), P33261 | 96,000 tested, under 10 active;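 active means activation factor of at least 2 at 5 µM in the primary screen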;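 further: 0 = wells with 2.5 mM tranylcypromine and 1 = vehicle-only wells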
Target sequence (P33261 whole entry, looked up): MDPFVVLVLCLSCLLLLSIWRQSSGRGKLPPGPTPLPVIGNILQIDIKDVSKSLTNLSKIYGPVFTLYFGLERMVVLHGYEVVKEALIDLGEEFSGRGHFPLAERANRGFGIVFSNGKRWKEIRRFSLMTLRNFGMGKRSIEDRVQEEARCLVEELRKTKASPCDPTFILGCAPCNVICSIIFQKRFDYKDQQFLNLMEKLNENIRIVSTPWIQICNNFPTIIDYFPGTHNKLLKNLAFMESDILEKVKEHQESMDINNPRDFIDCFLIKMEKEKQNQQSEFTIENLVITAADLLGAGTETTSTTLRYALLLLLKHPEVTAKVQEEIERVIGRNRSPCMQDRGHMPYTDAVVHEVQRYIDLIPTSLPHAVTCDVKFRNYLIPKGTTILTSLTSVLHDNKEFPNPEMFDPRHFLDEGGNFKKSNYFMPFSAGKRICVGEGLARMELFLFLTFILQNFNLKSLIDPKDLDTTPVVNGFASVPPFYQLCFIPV
CYP2C19 inh = blockers of cytochrome P450 2C19 activity – biochemical, luminescence, ADME assay, primary screen | CYP2C19 Supersomes, luciferin-H EGE luminescence, 30 min | P33261 | actives 21% (n = 96,000) | inhibition, % at 5 µM | AID 778, 2007;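 active means CYP2C19 inhibition above a set limit at 5 µM in the primary screen, cut at about 50% in these data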;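 further: plate controls were negative control wells for no effect and 2.5 mM tranylcypromine positive control for full effect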
* hit, by the source's call; . = no result shown. Unless noted, no stated cut-off is given here; in the data, active means inhibition above about 30%; inactive means the rest.

SMILES	CYP2C9 act	CYP2C9 inhib	PostGolgi ctrl	PostGolgi yeast	CYP2C19 act	CYP2C19 inh
Cc1ccc(S(=O)(=O)CC(=O)c2ccccc2)cc1	2.9*	-187	2	8	0.6	37
CCOC(=O)c1ccc(Oc2nc(N(C)C)nc(N(C)C)n2)cc1	0.9	11	5	1	0.8	20
Nc1nc(-c2cccnc2)nn1C(=O)c1ccco1	1.1	-9	2	9	1	1
CCCCn1c(CCNC(=O)c2cccs2)nc2ccccc21	0.8	21	3	10	0.4	63*
Cc1oc2cc(O)ccc2c(=O)c1N1C(=O)c2ccccc2C1=O	2.2*	-118	0	2	1.1	-8
CCCS(=O)(=O)N1CCN(Cc2ccccc2OCC)CC1	1	4	0	3	0.2	75*
CCOC(=O)c1sc(NC(=O)CN2CCCC2)c(C(=O)OCC)c1C	0.8	16	0	25	1	4
COc1ccc(NC(=O)c2ccc(C)cc2Cl)c([N+](=O)[O-])c1	3.6*	-259	9	0	0.7	35
CCNC(=O)CC1C(=O)N(c2ccc(F)cc2)C(=O)N1CCc1ccc(OC)cc1 (centres undefined)	1	-4	2	-2	1.1	-8
CCn1c(Cc2ccccc2)nnc1SCC(=O)Nc1nnc(-c2ccccc2)s1	0.7	30	8	5	0.5	48
N#Cc1c(N)nc2c(c1N)CC(COc1ccccc1)O2 (centres undefined)	1.1	-8	6	-6	1	-3
Cc1cccc(C2Nc3ccccc3C(=O)N2CCc2ccccc2)n1 (centres undefined)	0.4	61*	7	-11	0.4	61*
O=C(NCCN1CCN(c2ccccc2)CC1)C1CCCN(S(=O)(=O)c2cnc[nH]2)C1 (centres undefined)	0.8	19	13	-2	0.9	12
FC(F)(F)c1ccc(/C=N/N2CCN(Cc3cccc4ccccc34)CC2)cc1	1	4	-7	4	1	0
O=C(CN1CCCC1)N1CCCc2c1c(=O)oc1ccc(OCc3ccccc3)cc21	0.7	31	36*	22	0.8	19
CCN(CC)S(=O)(=O)c1cccc(C(=O)Nc2cccc(C)c2)c1	0.7	32	12	-10	0.6	44
c1ccc2c(c1)nc1n2C2(N3CCOCC3)CCCC2C1N1CCOCC1 (centres undefined)	0	99*	.	.	0.9	13
CCOC(=O)C1=C(C)NC(=O)NC1/C(C)=C/c1ccccc1 (centres undefined)	0.3	69*	13	1	0.2	78*
COc1cc(C(=O)NCc2nnc(SCC(=O)N3CCc4ccccc43)o2)cc(OC)c1OC	0.2	79*	0	5	0.4	64*
CCOc1ccc(NC(=O)CN(C)c2ccc(S(=O)(=O)N(C(C)C)C(C)C)cn2)cc1OCC	0.4	57*	7	1	0.6	35
O=C1CCCC2=C1C(c1ccncc1)Nc1ccccc1N2 (centres undefined)	0.8	23	2	-7	0.6	38
N#Cc1c(N2CCCC2)nc(N)c2c(N)nc(N3CCCC3)cc12	0.4	61*	19	1	0.6	40
O=C(NCc1cccnc1)NC(C(F)(F)F)C(F)(F)F	0.6	37	2	-1	0.3	66*
Cc1ccn2cc(CCNC(=O)C3CCCCC3)nc2c1	1.1	-7	8	2	0.8	24
Cc1ccc2oc(=O)c3cnn(CC(=O)Nc4ccccc4N4CCN(C)CC4)c3c2c1	0.5	49	2	7	0.9	9
SMILES	CYP2C9 act	CYP2C9 inhib	PostGolgi ctrl	PostGolgi yeast	CYP2C19 act	CYP2C19 inh
Cc1ccc(-c2noc(=O)n2CC(=O)Nc2ccc(S(=O)(=O)NC3CC3)cc2)cc1	0.1	93*	4	-3	0.6	45
O=C(CSc1ncnc2c1oc1ccccc12)Nc1cccc(F)c1	0.2	76*	3	0	0.4	60*
CSc1cc(-c2ccc(Cl)cc2)c(C(=O)NC(C)C)s1	0.7	26	22	-7	0.3	69*
COc1ccccc1-c1nnc(SCC(=O)NC2CCCCC2)o1	1.9	-93	14	-2	0.5	54*
CCC(=O)/C=C1\Sc2ccc(OC)cc2N1CC	0.8	25	11	15	0.7	34
O=C(Cn1nc(-c2ccccc2)ccc1=O)NCCN1CCN(Cc2ccccc2)CC1	0.9	8	2	-1	0.2	84*
Cn1c(=O)cc(OCC(=O)NCc2ccccn2)c2ccccc21	1.5	-54	-2	-4	0.9	8
COc1cc(C(=O)NCC(C)C)c([N+](=O)[O-])cc1OC	1.2	-18	0	-8	1.2	-19
CCN(CC)C(=O)C1CCCN(c2ccc([N+](=O)[O-])cc2/C=N/NC(=O)c2cccc(Br)c2)C1 (centres undefined)	0.2	85*	9	2	0.5	52*
CC(=O)c1cc2c(=O)c3cc(C)ccc3oc2nc1C	0.6	41	10	-2	0.6	37
O=C(Cc1cn2ccsc2n1)Nc1nc2c(s1)CN(Cc1ccccc1)CC2	0.9	8	-2	4	1.1	-7
COc1ccc(S(=O)(=O)N2CCN(c3ccccn3)CC2)cc1OC	0.6	37	2	22	0.3	70*
CC(C)CCNC(=O)NC(=O)Cn1cc(C(F)(F)F)ccc1=O	0.7	35	6	-3	0.6	38
Cn1nc(-c2ccc(Cl)cc2)c2cc(C(=O)N3CCN(c4ccccn4)CC3)sc21	0.4	56*	52*	-5	0.7	32
COc1ccc(-n2nc(C(=O)N3CCN(c4ccc(F)cc4)CC3)c3ccccc3c2=O)c(OC)c1	0.4	56*	8	-3	0.6	45
N#C/C(C(=O)NCc1ccco1)=C1/SC(Cc2ccc(F)cc2)C(=O)N1c1ccccc1 (centres undefined)	1.2	-20	1	4	1.1	-8
CCCOc1ccc2c(=O)c(-c3cc(C(=O)OC)oc3C)c(C)oc2c1	0.5	48	13	-5	0.8	20

Screens deposited in PubChem by several laboratories.
